The record followed here is PubChem BioAssay (EPA / NIEHS).

SMILES strings stand for the structures. “And” between values parts separate entries of the source, which are not always exact repeats. Equal entries are not always repeated. Results filed as inconclusive are left out. Some structures have more than one record in an assay (separate samples or runs), and their calls can disagree. The source made the active and inactive calls. The calls were made as follows, unless noted: active = hit-call score of the fitted dose curve at least 0.9, where 1 is the maximum; inactive = score below 0.9.

The first experiment in a line: CCTE_Shafer_MEA_dev_per_burst_spike_percent: CCTE's Neural Network Formation Assay for Percent of Spikes in a Burst, Shafer Lab (AID 2284032).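 As to AC50: fitted as a decrease in burst spike percentage below DMSO baseline.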 An outline of the steps:
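Rat primary cortical neurons on 16-electrode MEA wells, dosed from plating day 0 for 12 days with renewal on DIV 5 and 9; spikes-in-bursts percentage averaged over bursting electrodes, collapsed as AUC across days 5, 7, 9, 12; loss direction versus DMSO.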
In the case of `CC(C)=CC1C(C(=O)OCN2C(=O)C3=C(CCCC3)C2=O)C1(C)C` (stereo not drawn), the compound was called inactive.

For `COP(=O)(OC)C(O)C(Cl)(Cl)Cl` (stereo not drawn), the AC50 is 50 µM (active) and the compound was classed as inactive.

Take `CC[C@H](C)[C@H]1O[C@]2(C=C[C@@H]1C)C[C@@H]1C[C@@H](C/C=C(\C)[C@@H](O[C@H]3C[C@H](OC)[C@@H](O[C@H]4C[C@H](OC)[C@@H](NC)[C@H](C)O4)[C@H](C)O3)[C@@H](C)/C=C/C=C3\CO[C@@H]4[C@H](O)C(C)=C[C@@H](C(=O)O1)[C@]34O)O2`: the AC50 is 88.8 nM (active) and 3.52 nM (active).

As for `CC1=NNC(=O)N(/N=C/c2cccnc2)C1`, the result was inactive.

As to `CC(=NC#N)N(C)Cc1ccc(Cl)nc1`, the compound was classed as inactive.

With `CCOP(=S)(OCC)Oc1ccc2c(C)c(Cl)c(=O)oc2c1`, the AC50 is 50 µM (active).

As for `C[N+]1(C)CCCCC1`, the call was inactive.

As for `COP(=O)(NC(C)=O)SC` (stereo not drawn), the call was inactive.

As for `CN(C)[C@@H]1C(=O)C(C(N)=O)=C(O)[C@@]2(O)C(=O)C3=C(O)c4c(O)cccc4[C@@](C)(O)[C@H]3[C@H](O)[C@@H]12`, the AC50 was 50 µM (active).

`C[Si](Cn1cncn1)(c1ccc(F)cc1)c1ccc(F)cc1`: the result was inactive.

On to `C=C(C)[C@H]1Cc2c(ccc3c2O[C@@H]2COc4cc(OC)c(OC)cc4[C@@H]2C3=O)O1`, for which the AC50 is 24.4 nM (active) and 20.6 nM (active).

Consider `O=[N+]([O-])c1cc(C(F)(F)F)c(Cl)c([N+](=O)[O-])c1Nc1ncc(C(F)(F)F)cc1Cl`, for which the AC50 was 0.669 µM (active).

The next experiment can be described thus: CCTE_Deisenroth_AIME_384WELL_CTox_Active: Cytotoxicity Assessment (CTOX) in CCTE's 384-well Estrogen Receptor Transactivation Assay with AIME metabolic competence (metabolism positive), Deisenroth Lab (AID 2284037; active = hit-call score of the fitted dose curve at least 0.9, where 1 is the maximum;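 also: chemicals first conditioned 2 h by alginate-bound induced rat liver S9 before cells; activity means signal loss indicating cell death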). An outline of the steps:
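Cytotoxicity in VM7Luc4E2 breast cells, 24 hour, measured as protease-substrate fluorescence loss, after 2-hour metabolic conditioning with induced rat hepatic S9 in alginate microspheres. Concentrations 0.002 - 200 uM, 10 points, bidirectional fitting.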
For the compound `CC1=NNC(=O)N(/N=C/c2cccnc2)C1`, the compound was called inactive.

For `CCOP(=S)(OCC)Oc1ccc2c(C)c(Cl)c(=O)oc2c1`, the result was inactive.

As to `COP(=O)(NC(C)=O)SC` (stereo not drawn), the outcome was inactive.

Take `CN(C)[C@@H]1C(=O)C(C(N)=O)=C(O)[C@@]2(O)C(=O)C3=C(O)c4c(O)cccc4[C@@](C)(O)[C@H]3[C@H](O)[C@@H]12`: the compound was classed as inactive.

With `O=[N+]([O-])c1cc(C(F)(F)F)c(Cl)c([N+](=O)[O-])c1Nc1ncc(C(F)(F)F)cc1Cl`, the AC50 was 100 µM (active).

Broadly, the AC50 is the concentration giving half of the maximal activity seen.
